Test results from paper PMC4336329 (PLoS ONE, 2015).
In all, about 310,000 compounds went through this assay and about 14,000 (4.5%) showed an effect of 50% or more. Effects have a minus sign here. The entries come from a sample that favours strong results as a whole.

These compounds were tested against human ether-à-go-go-related gene (hERG) potassium channel (human, UniProt Q12809) (assay: primary screen, population patch clamp on CHO cells stably expressing hERG; higher = less effect of the substance).
Sequence of human ether-à-go-go-related gene (hERG) potassium channel (Q12809 whole entry, looked up): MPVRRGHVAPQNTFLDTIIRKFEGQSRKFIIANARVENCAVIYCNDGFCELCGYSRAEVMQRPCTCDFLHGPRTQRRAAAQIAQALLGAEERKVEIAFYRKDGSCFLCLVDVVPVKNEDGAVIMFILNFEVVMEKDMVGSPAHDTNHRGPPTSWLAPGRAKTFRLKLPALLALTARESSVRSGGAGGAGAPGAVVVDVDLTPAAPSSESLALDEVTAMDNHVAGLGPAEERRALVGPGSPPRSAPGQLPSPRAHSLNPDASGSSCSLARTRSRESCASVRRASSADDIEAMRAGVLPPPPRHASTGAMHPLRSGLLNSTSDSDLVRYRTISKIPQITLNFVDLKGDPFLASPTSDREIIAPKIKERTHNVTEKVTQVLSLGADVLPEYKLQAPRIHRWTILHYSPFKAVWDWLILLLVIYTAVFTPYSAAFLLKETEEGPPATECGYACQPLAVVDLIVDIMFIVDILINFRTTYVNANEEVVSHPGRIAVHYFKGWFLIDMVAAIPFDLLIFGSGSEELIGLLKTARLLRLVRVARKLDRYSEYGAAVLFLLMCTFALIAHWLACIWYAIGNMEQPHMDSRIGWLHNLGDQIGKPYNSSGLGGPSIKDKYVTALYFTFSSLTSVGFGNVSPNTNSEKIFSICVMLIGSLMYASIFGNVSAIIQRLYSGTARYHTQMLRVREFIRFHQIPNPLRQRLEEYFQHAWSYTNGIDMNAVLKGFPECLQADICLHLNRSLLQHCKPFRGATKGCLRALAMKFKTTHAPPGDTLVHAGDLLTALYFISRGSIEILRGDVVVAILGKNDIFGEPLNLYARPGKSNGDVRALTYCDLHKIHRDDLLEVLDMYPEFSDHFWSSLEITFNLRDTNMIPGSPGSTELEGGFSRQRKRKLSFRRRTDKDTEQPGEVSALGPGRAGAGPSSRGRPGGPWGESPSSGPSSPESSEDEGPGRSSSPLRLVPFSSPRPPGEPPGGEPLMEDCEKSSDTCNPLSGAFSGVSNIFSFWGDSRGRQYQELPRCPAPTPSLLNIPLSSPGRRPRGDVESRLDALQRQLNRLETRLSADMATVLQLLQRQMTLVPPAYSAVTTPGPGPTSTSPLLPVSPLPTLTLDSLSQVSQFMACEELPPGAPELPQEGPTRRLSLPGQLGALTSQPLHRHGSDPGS
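Also: peak tail current of the secondary pulse compared with the same well before compound.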

| SMILES | hERG current change (%, negative = inhibition) at 10uM [%] |
| --- | --- |
| CN(C)CCN(CC1CCCN(Cc2ccccc2F)C1)C(=O)c1ccc(Cl)cc1 (centres unmarked) | -14 |
| O=C1CCC(C(=O)N2CCCCCC2)CN1CCc1ccc(Cl)cc1 (centres unmarked) | -28.9 |
| CC(=O)Nc1ccc(NC(=O)c2cc(=O)c3cc(C)c(C)cc3o2)cc1 | 24.6 |
| Cn1cc(CNCc2ccc(-n3cccn3)cc2)c(-c2ccccc2F)n1 | -62.2 |
| CC(C)(C)OC(=O)NC(CC(=O)OCc1ccccc1)C(=O)O (centres unmarked) | 10.1 |
| COc1ccc(S(=O)(=O)N2CCC(C(=O)NCCN3CCOCC3)CC2)cc1 | 14.2 |
| CCCCc1nc(NCCO)c(C#N)c2c1CCCC2 | -15.7 |
| COc1ccc(-c2c/c(=N\c3nc(-c4ccccc4)c(C)s3)c3ccccc3o2)cc1O | 4.17 |
| COC(=O)C1C(O)=C(C=NCc2ccccc2)C(=O)CC1(C)C (centres unmarked) | -5.13 |
| CCN(CC)CCCN(Cc1cc2cc(OC)ccc2[nH]c1=O)C(=O)Nc1ccc(F)cc1 | -69.9 |
| Clc1ccc(-n2nnnc2-c2cnc3ccccc3c2-c2ccccc2)cc1 | 1.26 |
| COc1ccc(CN2CCOCCOCCOCC2)cc1 | -58.3 |
| COc1ccc(Cl)cc1NC(=O)c1ocnc1C | 10.1 |
| COc1ccc2c(c1)C1C=CCC1C(c1cc3c(cc1Br)OCO3)N2 (centres unmarked) | 1.4 |
| Oc1ccc(/C=N/Nc2nc(N3CCCC3)nc(N3CCCC3)n2)cc1O | 2.71 |
| CC1CCN(c2ccccc2NC(=O)c2ccc(Br)o2)CC1 | -0.73 |
| CC(=O)c1oc2ccccc2c1NC(=O)CN1CCCCC1.Cl | 7.19 |
| CC(C)c1nc(N2CCOCC2)c(C#N)c2c1COC(C)(C)C2 | 9.56 |
| COc1ccc(CC(C)NCCC(c2ccccc2)c2ccccc2)cc1 (centres unmarked) | -71.5 |
| CC(C(=O)Nc1nccs1)c1ccc([N+](=O)[O-])cc1 (centres unmarked) | -72 |
| CC(=O)c1cccc(NC(=O)C(C)N2CCc3ccccc3C2)c1 (centres unmarked) | 4.43 |
| CCCCn1nc(C(=O)Nc2cccc(C(=O)NC3CC3)c2)c2ccccc2c1=O | -82.6 |
| CCOc1cc(CN2CCC(n3nccc3NC(=O)C3CC3)CC2)ccc1O | -22 |
